Measurements taken from the supplement of paper PMC13094657.
± gives the standard deviation of the averaged measurements.

What was measured:
[1] = test system: MDA-MB-231; experiment: cell viability relative to vehicle unstimulated control (fraction); higher = more viable cells; details: pre-treatment time: 18 h then 24 h IFNg/TNF
[2] = test system: MDA-MB-231; experiment: kynurenine production, fold change vs DMSO IFNg/TNF control; higher = more kynurenine produced (less inhibition); details: pre-treatment time: 18 h then 24 h IFNg/TNF
Method in brief: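 In 96-well plates, MDA-MB-231 cells (7 × 10^4/well) were given 24 h to settle, pre-treated for 18 h with each natural product in 0.1% DMSO, and stimulated for 24 h with IFNγ (1 U/ml) and TNF (6.25 ng/ml) at 37°C. Supernatants were processed with trichloroacetic acid and p-dimethylaminobenzaldehyde and read at 492 nm against 0–100 μM standards. In the first screening round, kynurenine production, as fold change over same-plate cytokine-stimulated vehicle wells, was averaged over duplicate plates.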
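Throughout, for cell viability relative to vehicle unstimulated control: viability of the cells left after supernatant collection, read with Deep Blue dye added for 4 h, as absorbance at 570 nm minus 600 nm.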

Compound	cell viability [1]	kynurenine production [2]
C/C=C(\C)C(=O)O[C@H]1[C@H](O)[C@]2(COC(C)=O)[C@@H](O)C[C@]3(C)C(=CC[C@@H]4[C@@]5(C)CC[C@H](O[C@@H]6O[C@H](C(=O)O)[C@@H](O)[C@H](O)[C@H]6O)[C@@](C)(CO)[C@@H]5CC[C@]43C)[C@@H]2CC1(C)C [Gymnemic acid I] (compound dose: 10 uM)	1.1 ± 0.017	1.43 ± 0.11
CC(C)=CCC[C@](C)(O[C@@H]1O[C@H](CO[C@@H]2OC[C@H](O)[C@H](O)[C@H]2O)[C@@H](O)[C@H](O)[C@H]1O)[C@H]1CC[C@]2(C)[C@@H]1[C@H](O)C[C@@H]1[C@@]3(C)CC[C@H](O[C@@H]4O[C@H](CO)[C@@H](O)[C@H](O)[C@H]4O[C@@H]4O[C@H](CO)[C@@H](O)[C@H](O)[C@H]4O)C(C)(C)[C@@H]3CC[C@]12C [Ginsenoside Rb2] (compound dose: 10 uM)	0.968 ± 0.04	0.88 ± 0.14
CC(C)=CCC[C@](C)(O)[C@H]1CC[C@]2(C)[C@@H]1[C@H](O)C[C@@H]1[C@@]3(C)CC[C@H](O[C@@H]4O[C@H](CO)[C@@H](O)[C@H](O)[C@H]4O[C@@H]4O[C@H](CO)[C@@H](O)[C@H](O)[C@H]4O)C(C)(C)[C@@H]3CC[C@]12C [20(S)-Ginsenoside Rg3] (compound dose: 10 uM)	1 ± 0.046	0.969 ± 0.28
C=C1[C@@H]2CC[C@@H]3[C@](C2)(C(=O)[C@@H](O)[C@@H]2C(C)(C)[C@H]4CC(=O)[C@@]32CO4)[C@@H]1OC(C)=O [Maoecrystal A] (compound dose: 10 uM)	0.9322 ± 0.0011	0.8659 ± 0.0031
COC(=O)[C@@]1(C)CC[C@]2(C(=O)O)CC[C@]3(C)C(=CC[C@@H]4[C@@]5(C)C[C@H](O)[C@H](O)[C@@](C)(CO)[C@@H]5CC[C@]43C)[C@@H]2C1 [Phytolaccagenin] (compound dose: 10 uM)	0.924 ± 0.049	0.875 ± 0.095
C=C1CC[C@@H]2[C@](C)(CO)[C@H](O)CC[C@@]2(C)[C@H]1C/C=C1\C=COC1=O [Dehydroandrographolide] (compound dose: 10 uM)	0.984 ± 0.032	0.754 ± 0.058
O[C@@H]1[C@@H](O)[C@@H](OC/C=C/c2ccccc2)O[C@H](CO[C@@H]2OC[C@H](O)[C@H](O)[C@H]2O)[C@H]1O [Rosavin] (compound dose: 10 uM)	1.003 ± 0.0045	0.882 ± 0.2
CC(C)=CCC[C@](C)(O[C@@H]1O[C@H](CO)[C@@H](O)[C@H](O)[C@H]1O)[C@H]1CC[C@]2(C)[C@@H]1[C@H](O)C[C@@H]1[C@@]3(C)CC[C@H](O)C(C)(C)[C@@H]3[C@@H](O[C@@H]3O[C@H](CO)[C@@H](O)[C@H](O)[C@H]3O[C@@H]3OC[C@@H](O)[C@H](O)[C@H]3O)C[C@]12C [Notoginsenoside R1] (compound dose: 10 uM)	0.909 ± 0.066	1 ± 0.038
CC(=O)OCC1=C[C@@H]2OC(=O)C3=CO[C@@H](O[C@@H]4O[C@H](CO)[C@@H](O)[C@H](O)[C@H]4O)[C@H]1[C@@H]32 [Asperuloside] (compound dose: 10 uM)	0.983 ± 0.03	0.923 ± 0.15
C=C1C(=O)[C@]23[C@H](O)[C@H]1CC[C@H]2[C@@]12CO[C@]3(O)[C@@H](O)[C@@H]1C(C)(C)CC[C@@H]2O [Oridonin] (compound dose: 10 uM)	0.917 ± 0.017	0.73 ± 0.054
CC=C1[C@H](O[C@@H]2O[C@H](CO)[C@@H](O)[C@H](O)[C@H]2O)OC=C(C(=O)OC)[C@H]1CC(=O)OC[C@H]1O[C@@H](OCCc2ccc(O)cc2)[C@H](O)[C@@H](O)[C@@H]1O (stereo in doubt) [Specnuezhenide] (compound dose: 10 uM)	1 ± 0.026	0.905 ± 0.21
COC(=O)C1=CO[C@@H](O[C@@H]2O[C@H](CO)[C@@H](O)[C@H](O)[C@H]2O)[C@H]2[C@@H]1[C@H](O)C[C@]2(C)OC(C)=O [Barlerin] (compound dose: 10 uM)	1.01 ± 0.02	0.884 ± 0.11
C/C1=C\C(=O)c2c(C)coc2C/C(C)=C/CC1 [Furanodienone] (compound dose: 10 uM)	0.949 ± 0.065	0.759 ± 0.13
CC1(C)CC[C@]2(C(=O)O)[C@H](O)C[C@]3(C)C(=CC[C@@H]4[C@@]5(C)CC[C@H](O)[C@@](C)(C=O)[C@@H]5CC[C@]43C)[C@@H]2C1 [Quillaic acid] (compound dose: 10 uM)	1.01 ± 0.015	1.11 ± 0.018
C=C1C(OC(C)=O)C(OC(C)=O)C(OC(=O)c2cccnc2)C(C)(C)C=CC(C)C(OC(C)=O)C2(O)CC(C)(OC(C)=O)C(OC(=O)c3ccccc3)C2C1OC(C)=O (stereo not given) [Pepluanin A] (compound dose: 10 uM)	1.11 ± 0.017	0.806 ± 0.06
CC(C)=CCC[C@@H](C)CCO [(R)-Citronellol] (compound dose: 10 uM)	1.029 ± 0.0012	0.824 ± 0.11
C=C1C(=O)O[C@@H]2C[C@@]3(C)CCCC(=C)[C@@H]3C[C@H]12 [Isoalantolactone] (compound dose: 10 uM)	0.951 ± 0.082	0.255 ± 0.077
C=C1CCC[C@]2(C)C[C@@H]3OC(=O)C(C)=C3C[C@@H]12 [Atractylenolide II] (compound dose: 10 uM)	1.03 ± 0.018	1.06 ± 0.041

Compound	cell viability [1]	kynurenine production [2]
C[C@@H]1CC[C@H]2C(C)(C)[C@H]3C[C@@]12CC[C@@]3(C)O [Cedrol] (compound dose: 10 uM)	0.977 ± 0.06	1.06 ± 0.019
CC1=CCC2CC1C2(C)C (stereo not drawn) [(+)-α-pinene] (compound dose: 10 uM)	0.9918 ± 0.0024	0.97 ± 0.036
COc1ccc2cc3[n+](cc2c1OC)CCc1cc2c(cc1-3)OCO2 [Berberine] (compound dose: 10 uM)	0.8829 ± 0.0012	0.807 ± 0.11
CC(C)=CCC/C(C)=C/CO [Geraniol] (compound dose: 10 uM)	0.998 ± 0.042	0.829 ± 0.2
CC1CCC(C(C)C)C(O)C1 [(1R,2S,5R)-(-)-menthol] (compound dose: 10 uM)	0.935 ± 0.035	0.806 ± 0.069
C=C1C(=O)O[C@@H]2/C=C(\C)CC/C=C(\C)CC[C@@H]12 [Costunolide] (compound dose: 10 uM)	1.03 ± 0.059	0.474 ± 0.063
CC(=O)OC/C=C(\C)CCC=C(C)C [Geranyl acetate] (compound dose: 10 uM)	1.01 ± 0.065	0.882 ± 0.039
CC(=O)O[C@@]1(C)C[C@@H](O)[C@]2(O)C=CO[C@@H](O[C@@H]3O[C@H](CO)[C@@H](O)[C@H](O)[C@H]3O)[C@@H]21 [8-O-Acetylharpagide] (compound dose: 10 uM)	0.9 ± 0.067	0.906 ± 0.076
CC(C)C1=CC(=O)C(C)(C2C(O)CC3(C)C4CC=C5C(CCC(OC6OC(CO)C(O)C(O)C6OC6OC(C)C(O)C(O)C6O)C5(C)C)C4(C)C(=O)CC23C)O1 (stereo not given) [Picfeltarraenin IB] (compound dose: 10 uM)	1.02 ± 0.067	0.771 ± 0.23
CC(=O)O[C@@H]1[C@@H](O)[C@H](O[C@H]2CC[C@]34C[C@]35CC[C@]3(C)[C@@H]([C@@]6(C)CC[C@@H](C(C)(C)O)O6)[C@@H](O)C[C@@]3(C)[C@@H]5C[C@H](O[C@@H]3O[C@H](CO)[C@@H](O)[C@H](O)[C@H]3O)[C@H]4C2(C)C)OC[C@H]1O [Isoastragaloside II] (compound dose: 10 uM)	0.99 ± 0.011	0.968 ± 0.029
C[C@H](CC[C@@H](O[C@@H]1O[C@H](CO)[C@@H](O)[C@H](O)[C@H]1O)C(C)(C)O)[C@H]1CC[C@@]2(C)[C@@H]3CC=C4[C@@H](CC[C@H](O[C@@H]5O[C@H](CO)[C@@H](O)[C@H](O)[C@H]5O)C4(C)C)[C@]3(C)[C@H](O)C[C@]12C [Mogroside IIe] (compound dose: 10 uM)	0.984 ± 0.089	0.934 ± 0.29
C[C@@H]1CC[C@]2(C(=O)O[C@@H]3O[C@H](CO)[C@@H](O)[C@H](O)[C@H]3O)CC[C@]3(C)C(=CC[C@@H]4[C@@]5(C)CC[C@H](O)[C@@](C)(CO)[C@@H]5CC[C@]43C)[C@@H]2[C@]1(C)O [Pedunculoside] (compound dose: 10 uM)	0.967 ± 0.074	1 ± 0.29
C=C1C[C@@]23CC[C@H]4[C@@](C)(CCC[C@@]4(C)C(=O)O)[C@@H]2CC[C@]1(O)C3 [Steviol] (compound dose: 10 uM)	1.1 ± 0.014	0.964 ± 0.38
CC1(C)[C@@H](O[C@H]2O[C@H](C(=O)O)[C@@H](O)[C@H](O)[C@H]2O[C@@H]2O[C@H](C(=O)O)[C@@H](O)[C@H](O)[C@H]2O)CC[C@]2(C)[C@H]3C(=O)C=C4[C@@H]5C[C@@](C)(C(=O)O)CC[C@]5(C)CC[C@@]4(C)[C@]3(C)CC[C@@H]12 [Dipotassium glycyrrhizinate] (compound dose: 10 uM)	0.924 ± 0.031	0.808 ± 0.21
C=C(C)[C@@H]1CC[C@]2(C(=O)O)CC[C@]3(C)[C@H](CC[C@@H]4[C@@]5(C)CC[C@H](O[C@@H]6OC[C@H](O)[C@H](O)[C@H]6O[C@@H]6O[C@@H](C)[C@H](O)[C@@H](O)[C@H]6O)[C@@](C)(CO)[C@@H]5CC[C@]43C)[C@@H]12 [Pulchinenoside A] (compound dose: 10 uM)	1.04 ± 0.051	0.878 ± 0.057
C=C(C)[C@@H]1CC=C(CO)CC1 [(S)-(-)-Perillyl alcohol] (compound dose: 10 uM)	0.984 ± 0.02	1.19 ± 0.25
C=C1CC[C@@H]2[C@](C)(COC(=O)CCC(=O)O)[C@H](OC(=O)CCC(=O)O)CC[C@@]2(C)[C@@H]1/C=C/C1=CCOC1=O [Dehydroandrographolide succinate] (compound dose: 10 uM)	0.898 ± 0.11	1.2 ± 0.089
